Laboratory results from PubChem BioAssay.
Values without a mark were called inactive. Entries that show only a call come without a potency. For part of these data: Potency and affinity values are given separately. The source made the active and inactive calls. Unless noted, no rule for the calls is given here.

How the values were obtained:
[1] = antimalarial activity against Dd2 strain (AID 2302;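 active = growth inhibition above 50% at the single 2 µM test dose, taken to imply half-maximal potency below 2 µM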); details: P. falciparum Dd2 in RBCs, LDH growth readout, 72 h; at 2 µM; stronger effect = higher value
[2] = human hepatoma cell viability loss – ATP luminescence, cytotoxicity control for P. falciparum antimalarial project, primary screen (AID 2303;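 active = inhibition above 50%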); details: HepG2 viability, 24-48 h, at 10 µM, stronger effect = higher value
[3] = biological target: L-lactate dehydrogenase (Plasmodium falciparum (isolate CDC / Honduras)) (UniProt Q27743); experiment: PfLDH activity inhibition – cell lysate, 3D7 strain, counter-screen for P. falciparum growth inhibition project (AID 2304); details: P. falciparum 3D7 crude extract, LDH APAD/NBT absorbance; at 2 µM; stronger effect = higher value
[4] = inhibition of 3D7 malaria parasite growth – strain 3D7 (AID 2306); details: P. falciparum 3D7 erythrocytic growth, LDH absorbance, 72 h; at 2 µM; stronger effect = higher value
[5] = biological target: Calcium-dependent protein kinase 1 (Plasmodium falciparum (isolate 3D7)) (UniProt P62344); experiment: PfCDPK1 kinase inhibitors, biochemical, TCAMS library (AID 1159585; cut-off not given, nearly all actives have IC50 up to about 0.98 µM;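 also: inhibitors leave more ATP so luminescence rises with inhibition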); details: recombinant PfCDPK1, Kinase-Glo ATP depletion luminescence
[6] = biological target: Plasmodium falciparum protein kinase 6 (PK6, PF3D7_1337100) (UniProt Q8IDW1); experiment: PfPK6 kinase inhibitors, biochemical, TCAMS library (AID 1159586); details: recombinant PfPK6, Kinase-Glo ATP depletion luminescence
[7] = biological target: Protein kinase 7 (PK7), Plasmodium falciparum 3D7 (PF3D7_0213400) (UniProt Q7YTF7); experiment: inhibition of Plasmodium PK7 catalytic activity – biochemical, TCAMS antimalarial set, Kinase-Glo luminescence (AID 1159587); details: recombinant PfPK7, Kinase-Glo ATP depletion luminescence
[8] = biological target: Calcium-dependent protein kinase 4 (Plasmodium falciparum (isolate 3D7)) (UniProt Q8IBS5); experiment: PfCDPK4 kinase inhibitors, biochemical, TCAMS library (AID 1159588; cut-off not given, nearly all actives have IC50 up to about 0.91 µM); details: recombinant PfCDPK4, Kinase-Glo ATP depletion luminescence
Chain of Calcium-dependent protein kinase 4 (Plasmodium falciparum (isolate 3D7)) (Q8IBS5 whole entry, looked up): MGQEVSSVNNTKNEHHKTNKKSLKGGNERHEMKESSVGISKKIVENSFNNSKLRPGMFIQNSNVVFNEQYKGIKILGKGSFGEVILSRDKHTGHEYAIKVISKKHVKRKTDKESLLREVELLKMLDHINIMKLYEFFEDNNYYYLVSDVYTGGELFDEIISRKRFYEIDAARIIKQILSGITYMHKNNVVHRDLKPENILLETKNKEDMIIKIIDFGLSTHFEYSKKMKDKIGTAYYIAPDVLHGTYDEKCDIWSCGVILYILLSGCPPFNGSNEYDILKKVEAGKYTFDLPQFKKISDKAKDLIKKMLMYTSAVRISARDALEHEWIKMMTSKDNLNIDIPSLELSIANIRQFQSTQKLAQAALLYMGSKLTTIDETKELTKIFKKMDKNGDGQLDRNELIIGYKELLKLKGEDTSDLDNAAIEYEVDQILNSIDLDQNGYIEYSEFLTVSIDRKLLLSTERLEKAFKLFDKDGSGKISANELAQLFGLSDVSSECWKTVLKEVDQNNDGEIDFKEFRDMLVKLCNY

Chain of Protein kinase 7 (PK7), Plasmodium falciparum 3D7 (PF3D7_0213400) (Q7YTF7 1-343): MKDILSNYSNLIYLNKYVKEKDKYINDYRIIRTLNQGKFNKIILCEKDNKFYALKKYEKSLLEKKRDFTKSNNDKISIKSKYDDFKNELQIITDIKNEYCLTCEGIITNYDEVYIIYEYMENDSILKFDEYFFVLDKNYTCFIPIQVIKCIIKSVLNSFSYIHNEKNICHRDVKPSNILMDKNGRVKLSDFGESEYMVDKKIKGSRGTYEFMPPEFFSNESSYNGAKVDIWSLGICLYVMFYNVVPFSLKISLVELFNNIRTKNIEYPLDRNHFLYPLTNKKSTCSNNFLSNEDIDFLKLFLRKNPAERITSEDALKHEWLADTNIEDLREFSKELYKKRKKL
Chain of Calcium-dependent protein kinase 1 (Plasmodium falciparum (isolate 3D7)) (P62344 whole entry, looked up): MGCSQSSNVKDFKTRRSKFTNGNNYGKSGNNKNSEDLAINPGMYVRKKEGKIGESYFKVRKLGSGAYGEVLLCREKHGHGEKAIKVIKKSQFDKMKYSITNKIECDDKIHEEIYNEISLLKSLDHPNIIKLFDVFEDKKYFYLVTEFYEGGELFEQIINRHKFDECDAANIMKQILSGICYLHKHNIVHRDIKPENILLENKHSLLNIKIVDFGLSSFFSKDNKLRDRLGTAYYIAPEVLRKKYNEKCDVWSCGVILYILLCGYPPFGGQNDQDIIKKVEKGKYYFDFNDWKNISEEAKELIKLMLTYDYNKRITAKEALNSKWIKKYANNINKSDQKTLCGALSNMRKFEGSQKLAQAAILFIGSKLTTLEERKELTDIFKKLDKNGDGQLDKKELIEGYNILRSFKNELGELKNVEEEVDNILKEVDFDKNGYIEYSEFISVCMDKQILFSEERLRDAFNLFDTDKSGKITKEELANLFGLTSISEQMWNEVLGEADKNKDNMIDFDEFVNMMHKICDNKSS
Chain of L-lactate dehydrogenase (Plasmodium falciparum (isolate CDC / Honduras)) (Q27743 whole entry, looked up): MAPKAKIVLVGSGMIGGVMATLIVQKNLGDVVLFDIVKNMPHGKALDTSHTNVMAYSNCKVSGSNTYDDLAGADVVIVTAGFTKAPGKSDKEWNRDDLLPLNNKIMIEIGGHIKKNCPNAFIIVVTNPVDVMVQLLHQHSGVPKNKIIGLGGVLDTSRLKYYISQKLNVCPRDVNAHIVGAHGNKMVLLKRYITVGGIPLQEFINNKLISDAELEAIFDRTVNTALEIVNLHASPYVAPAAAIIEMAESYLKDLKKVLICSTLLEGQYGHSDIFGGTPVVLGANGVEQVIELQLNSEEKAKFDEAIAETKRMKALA
Chain of Plasmodium falciparum protein kinase 6 (PK6, PF3D7_1337100) (Q8IDW1 1-305): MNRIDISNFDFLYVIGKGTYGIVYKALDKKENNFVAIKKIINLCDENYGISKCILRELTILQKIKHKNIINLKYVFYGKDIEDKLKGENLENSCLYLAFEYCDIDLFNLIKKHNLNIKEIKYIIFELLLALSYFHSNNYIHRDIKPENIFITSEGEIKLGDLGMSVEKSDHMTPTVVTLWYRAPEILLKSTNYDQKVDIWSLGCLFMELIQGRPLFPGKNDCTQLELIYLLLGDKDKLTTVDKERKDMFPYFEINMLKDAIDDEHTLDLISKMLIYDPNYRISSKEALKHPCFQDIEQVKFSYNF

| Compound | growth inhibition [1] | inhibition [2] | inhibition [3] [%] | growth inhibition [4] | outcome [5] | outcome [6] | outcome [7] | outcome [8] |
| --- | --- | --- | --- | --- | --- | --- | --- | --- |
| C=CCOC(=O)N1CCC(CNCc2cccc(-c3ccc(-c4nc5ccc(C(F)(F)F)cc5[nH]4)cc3)c2)C1 (stereo not drawn) | 96% (active) | 28% | -3 | 102% (active) | inactive | inactive | inactive | inactive |
| Clc1ccccc1CN1CCC(NCc2cccc(-n3ccnc3)c2)CC1 | 43% | 6% | -3 | 101% (active) | inactive | inactive | inactive | inactive |
| CCOc1cc(C(=O)N[C@@H](Cc2ccccc2)[C@H](O)CNC(C)(C)c2cccc(OC)c2)cc(N2CCCS2(=O)=O)c1 | 99% (active) | -5% | -3 | 99% (active) | inactive | inactive | inactive | inactive |
| Cc1ccc(-c2ccc3c(c2)C=C(C(=O)NC2CCN(CCNC(=O)c4cccs4)CC2)CCC3)cc1 | 30% | 27% | -1 | 90% (active) | inactive | inactive | inactive | inactive |
| O=C(NCCNc1ccnc(NCc2ccc(F)cc2)n1)c1cc2ccccc2s1 | 17% | 6% | -5 | 99% (active) | inactive | inactive | inactive | inactive |
| Cc1cccc(Nc2nccc(Nc3cccc(C(=O)NCCN4CCOCC4)c3)n2)c1 | 11% | 10% | -2 | 91% (active) | inactive | inactive | inactive | inactive |
| Cc1cc2cc(-c3ccc(CN)cc3)ccc2nc1N | 8% | 18% | 4 | 92% (active) | inactive | inactive | inactive | inactive |
| COc1c(Br)cc(Br)cc1C(C)=O | -2% | 3% | 1 | 95% (active) | inactive | inactive | inactive | inactive |
| COc1cc2nc(N3CCC(CNC(=O)c4ccc(OC(F)(F)F)cc4)CC3)nc(N)c2cc1OC | 98% (active) | 16% | -3 | 100% (active) | inactive | inactive | inactive | inactive |
| N#Cc1cccc(C(=O)Nc2ccc(-c3ccc(CN4CCCC4)cc3)cc2)c1 | 32% | 38% | -5 | 92% (active) | inactive | inactive | inactive | inactive |
| Cc1ccc(NC(=O)Nc2ccc(Br)cc2)cc1OCCN(C)C | 15% | 13% | -1 | 84% (active) | inactive | inactive | inactive | inactive |
| CCn1c2c(c(=N)c3ccccc31)CCC2 | 61% (active) | 11% | 8 | 83% (active) | inactive | inactive | inactive | inactive |
| CC(C)Cc1cn(-c2nc(-c3nc4ccccc4[nH]3)cs2)c2cc(Cl)ccc12 | 68% (active) | 9% | -3 | 99% (active) | inactive | inactive | inactive | inactive |
| c1cc(CN2CCN(c3ccncc3)CC2)cc(-c2ccc(-c3nc4ccccc4[nH]3)s2)c1 | 100% (active) | 59% (active) | -2 | 102% (active) | inactive | inactive | inactive | inactive |
| NC(N)=NN=Cc1c2ccccc2c(Cl)c2c(Cl)cccc12 | 72% (active) | 71% (active) | -3 | 91% (active) | inactive | inactive | inactive | inactive |
| O=C1COc2ccccc2N1C/C=C(\CN1CCC(c2ccccc2)CC1)c1cc(Cl)cc(Cl)c1 | 72% (active) | 14% | -4 | 91% (active) | inactive | inactive | inactive | inactive |
| O=C(Nc1ccc(C(F)(F)F)cc1)c1ccc(S(=O)(=O)NCC2CCCN(CC3CCCCC3)C2)cc1 (stereo not drawn) | -6% | 44% | -7 | 93% (active) | inactive | inactive | inactive | inactive |
| COc1cc2nc(NCCc3ccccc3)nc(NCc3nccs3)c2cc1OC | 93% (active) | 1% | 0 | 99% (active) | inactive | inactive | inactive | inactive |
| O=C(/C=C/c1ccc(Cl)c(Cl)c1)NCCCCN1CCC(c2c[nH]c3ccccc23)CC1 | 11% | 57% (active) | -2 | 91% (active) | inactive | inactive | inactive | inactive |
| CCCCN(C)CC#Cc1ccc(-c2ccc3[nH]c(C)c(Br)c(=O)c3c2)cn1 | 93% (active) | 3% | -3 | 98% (active) | inactive | inactive | inactive | inactive |
| O=C(NC1CCCCN(Cc2ccccc2O)C1)c1cccc(Cl)c1 (stereo not drawn) | 30% | 15% | -4 | 86% (active) | inactive | inactive | inactive | inactive |
